Out of some 68,000 compounds screened, about 2,700 (4%) showed an effect of 50% or more. This excerpt belongs to a sample that is enriched for strong results.
What follows are compounds tested on Plasmodium berghei (assay: Screen against P. berghei liver stage (PbLuc), transformed with Luciferase, at 2uM). Conditions: tested at 2 uM.
Type: functional, HepG2

Row | Structure (SMILES) | INHIBITION
1 | CNC(=O)NC(=O)CCN1CCN(c2nccs2)CC1 | 27.2%
2 | O=C(CCc1ccccc1)NCC1CCN(Cc2ccsc2)CC1 | 13.22%
3 | C[C@@H]1C[C@H]2CN(C(=O)C3=CCCCC3)C[C@H]2O1 | 28.2%
4 | CCc1ncc2c(n1)CN(Cc1nnc(CC)o1)CC2 | 9.18%
5 | Cc1ccccc1C(=O)Nc1ccc(OC2CCN(C)CC2)cc1 | 37.87%
6 | OC(CN1CCN(CCOCC(F)(F)F)CC1)c1ccccc1 (configuration not stated) | 25.35%
7 | N#Cc1cc2n(n1)CCN(C(=O)CCc1c[nH]c3ccccc13)C2 | 76.29%
8 | Cc1ncc(CN2CCN(C(=O)N(C)C)[C@@H]3CS(=O)(=O)C[C@@H]32)cn1 | 55.99%
9 | CN(C)CC(=O)N1CC[C@H]2OCC[C@@]2(COCC2CC2)C1 | 11.87%
10 | O=C(Nc1cc(CCC2CCN(CCO)CC2)ccn1)c1ccccn1 | 35.19%
11 | O=C(Nc1ccc(F)cc1)N1CCN(Cc2noc(C3CC3)n2)CC1 | 24.65%
12 | Cn1cc(C(=O)N2CC[C@@H]3[C@@H]2CCN3Cc2ccncc2)cn1 | 70.31%
13 | O=C(c1cnc(C2CC2)s1)N1CCCCC1Cn1cccn1 (configuration not stated) | 21.31%
14 | Cc1nn2cc(CCNC(=O)c3cc(C(C)C)no3)nc2s1 | 11.9%
15 | c1ccc(CCCN2CCN(CCn3cncn3)CC2)cc1 | 76.6%
16 | c1ccc(OC2C[C@@H]3CN(Cc4cnccn4)C[C@@H]3C2)cc1 (some centres not stated) | 50.32%
17 | Cc1cccnc1NC(=O)c1ccc(-n2cncn2)nn1 | 9.92%
18 | NC(=O)CN1CC2(CCC1=O)CCN(Cc1ccc(Cl)c(F)c1)CC2 | 23.63%
19 | Cc1cc(-c2nc(-c3ccccn3)nn2C2CCN(C)CC2)nc(C)n1 | 14.19%
20 | COc1ccc(N2CCC(N(C)C(C)C(=O)N(C)C)CC2)cc1 (configuration not stated) | -2.89%
21 | CC(O)CN1CCC(CNCc2ccc(C(N)=O)cc2)CC1 (configuration not stated) | -63.41%
22 | Cc1nc(O)c2nnn(C[C@H]3CCCN3C(=O)c3ccccc3C)c2n1 | 83.57%
23 | CCC[C@H]1CN(CCS(C)(=O)=O)C[C@@H]1NC(=O)Cn1cc(C)cn1 | 55.44%

Row | Structure (SMILES) | INHIBITION
24 | CN(C)C(=O)CN1CCC2(CCN(C(=O)N(C)C)CC2)C1=O | 54.01%
25 | CCc1ccc(NC(=O)N2C[C@H]3CC[C@@]4(N=C(C)N(C)C4=O)[C@H]3C2)cc1 | 17.4%
26 | CCNC(c1ccc(Cl)cc1)c1cccnc1 (configuration not stated) | 8.37%
27 | Cn1cc(CN2CCO[C@H]3CN(Cc4ccco4)C[C@H]32)cn1 | 10.53%
28 | CCc1nc(C2CCCN2C(=O)c2ccc3c(c2)COC3)no1 (configuration not stated) | 16.18%
29 | COc1cccn(CC(=O)N(C)Cc2ccoc2)c1=O | -33.11%
30 | O=C([C@@H]1CCO[C@@H]2CCN(CC3CC3)C[C@H]21)N1CCCC1 | -16.33%
31 | CCn1c(C)nnc1CN(C)C1CCN(Cc2nnc(C3CC3)o2)C1 (configuration not stated) | 12.75%
32 | Cc1noc(C)c1C(=O)NCC(C)N(C)C (configuration not stated) | 8.37%
33 | Cn1cnc2c(N3CCCC3)nc(C3CCN(CC4CC4)CC3)cc21 | 25.94%
34 | CN(Cc1cccnc1)C[C@@H]1OC[C@H]2CN(C(=O)C3CC3)CC[C@H]21 | 20.21%
35 | c1cnn(Cc2ccc(CN3CCC4(CCNCC4)C3)cc2)c1 | 56.79%
36 | CN1CC(=O)N(c2ccsc2)CC12CCN(C(=O)c1ccccc1)C2 (configuration not stated) | 37.45%
37 | CN(C)CCN1CCC2(CCCN(C(=O)C3CCC3)C2)CC1 | -9.47%
38 | O=C(NC1CC1)c1cnc(-c2noc3cc(N4CCCCC4)ccc23)s1 | 18.11%
39 | CCN1Cc2ccccc2CC2(CCN(C(=O)N(C)C)CC2)C1=O | 14.94%
40 | CN(CCc1ccncc1)CCc1nccs1 | 78.24%
41 | Cc1cc(O)cc(=O)n1CCCC(=O)Nc1n[nH]c2cc(Br)ccc12 | -14.65%
42 | O=C(O)c1ccccc1-n1cnc(CN2CCc3ccccc3C2)c1 | 51.03%
43 | COCCN(Cc1ccc(C)o1)C(=O)Nc1nnc2ccccn12 | 33.9%
44 | Cc1ccccc1NC(=O)NCCn1nc(C(F)(F)F)n(C)c1=O | 16.54%
45 | CC(C)CNC(=O)CCN1C(=O)CCc2cc(F)ccc21 | 55.39%
46 | Cc1ncoc1C(=O)N1CCc2[nH]nc(-c3ccc4c(c3)OCO4)c2C1 | -4.53%

Row | Structure (SMILES) | INHIBITION
47 | CN(C)[C@@H]1CN(C(=O)COc2cccc(F)c2)C[C@H]1O | -0.83%
48 | Fc1ccc(CN2CCC(c3n[nH]c4ncccc34)CC2)cc1F | 19.51%
49 | O=C1NCCCCC1NS(=O)(=O)N1CCCCCC1 (configuration not stated) | -4.89%
50 | N#Cc1nc(COc2ccc3c(c2)OCO3)oc1NC1CCCCC1 | 66.74%
51 | Cc1nc(NCc2ccc(C)o2)cc(C2CCNCC2)n1 | 7.42%
52 | O=C1COC2(COCCN(c3ccccn3)C2)CN1c1cccc(F)c1 (configuration not stated) | 16.2%
53 | Cn1cc(CN(C(=O)c2ccc(O)c(Cl)c2)C2CC2)cn1 | -33.15%
54 | CC(C)CS(=O)(=O)N1C[C@@H]2C[C@H](C(=O)N3CCOCC3)[C@H](C1)O2 | 15.36%
55 | Cc1cnn(CC2CCCCN2CCCS(N)(=O)=O)c1 (configuration not stated) | 8.1%
56 | Cc1noc(C)c1S(=O)(=O)NC(=O)COc1cccc(C(C)C)c1 | 42.99%
57 | CN(Cc1nnc(C2CC2)n1C)C1CCN(CCc2cnn(C)c2)C1 (configuration not stated) | 81.1%
58 | CC(Cc1ccccc1Cl)NC(=O)Nc1cnn(CC(N)=O)c1 (configuration not stated) | -7.81%
59 | CCC(C)S(=O)(=O)N1CCc2nc(C3CCNCC3)ncc2C1 (configuration not stated) | -0.83%
60 | COc1ccc(CN2C[C@@H]3OCCN(CCN4CCCC4)[C@@H]3C2)cc1 | 28.85%
61 | Cc1nc(CC(C)C)sc1C(=O)N1CCC1 | 11.18%
62 | CCOc1cncc(N2CCN(c3ccccc3O)CC2)n1 | 22.75%
63 | Cc1nc(C(NS(=O)(=O)N(C)C)c2ccccc2F)no1 (configuration not stated) | -1.56%
64 | Cc1ccc(C(=O)N2CCC[C@@H]2Cn2nnc3c(O)nc(C)nc32)cc1 | -15.93%
65 | O=C1NCCCCC1Sc1n[nH]c(=O)n1C1CC1 (configuration not stated) | -5.76%
66 | COCCOc1ccccc1NC(C)C(=O)NC(=O)NC(C)(C)C (configuration not stated) | -19.21%
67 | CN1CC2(CCCN(Cc3nnc(-c4cccc(F)c4)o3)C2)OC1=O (configuration not stated) | 54.49%
